In all, about 94,000 compounds went through this assay and about 2,100 (2.2%) were called active. The list comes from a sample in which actives are over-represented; it also holds similar structures and randomly drawn compounds. A number with no mark means an inactive call. No stated cut-off is given here; in the data, active means activity change below about -80%; inconclusive means no clear call, values can overlap the other calls; inactive means above that.
Experiment: Dd2 malaria parasite growth inhibition – SYBR Green fluorescence, single dose replicates, primary screen (AID 1159554)
Conditions: P. falciparum Dd2 growth, 72 h, at 10 µM, hits give low values

| Compound | activity change |
| --- | --- |
| Cc1noc(C)c1S(=O)(=O)Nc1ccc2c(c1)C(=O)N([C@@H](C)CO)C[C@H](C)[C@H](CN(C)Cc1ccc(C(=O)Nc3ccccc3N)cc1)O2 | -52.6% |
| C[C@@H]1CN([C@@H](C)CO)C(=O)c2c(c3ccccc3n2C)-c2ccccc2CO[C@@H]1CN(C)S(=O)(=O)c1ccc(F)cc1 | -60.8% |
| C[C@@H]1CN([C@@H](C)CO)C(=O)c2cc(NC(=O)Cc3ccccc3)ccc2O[C@@H](C)CCCCO[C@H]1CN(C)C(=O)Nc1cccc2ccccc12 | -86.1% (active) |
| COc1ccc(S(=O)(=O)Nc2ccc3c(c2)C(=O)N([C@@H](C)CO)C[C@H](C)[C@@H](CN(C)C(=O)Nc2ccc4c(c2)OCO4)OCCCC[C@@H](C)O3)cc1 | -81.3% (active) |
| CCCN1C[C@H](C)[C@@H](OC)CN(C)C(=O)c2ccc(NC(=O)c3cnccn3)cc2OC[C@H]1C | 13.8% |
| COc1ccc(NC(=O)Nc2ccc3c(c2)C(=O)N([C@H](C)CO)C[C@@H](C)[C@H](CN(C)CC2CCCCC2)OCCCC[C@@H](C)O3)cc1 | -85.2% (active) |
| O=C(C1CCCCC1)N1CC2(C1)[C@H](c1ccccc1)[C@@H](CO)N2Cc1cncnc1 | 32.5% |
| CCC(=O)N1CC2(CN(Cc3ccc(Cl)cc3)C2)c2c([nH]c3cc(OC)ccc23)[C@@H]1CO | -23% |
| CC(C)NC(=O)N[C@H]1CC[C@H](CC(=O)N2CCCCC2)O[C@@H]1CO | 36.7% |
| CCC(=O)Nc1ccc2c(c1)C(=O)N(C)C[C@@H](OC)[C@@H](C)CN(Cc1ccccc1F)[C@H](C)CO2 | -23.2% |
| CCCN(C)C[C@@H]1OCCCC[C@H](C)Oc2ccc(NS(=O)(=O)c3ccc(C)cc3)cc2C(=O)N([C@H](C)CO)C[C@@H]1C | -87.8% (active) |
| C[C@@H]1CCCCO[C@H](CN(C)S(=O)(=O)c2cccs2)[C@@H](C)CN([C@@H](C)CO)C(=O)c2cc(NC(=O)NC3CCCCC3)ccc2O1 | -76% |
| Cc1noc(C)c1NC(=O)Nc1ccc2c(c1)CC(=O)N([C@H](C)CO)C[C@@H](C)[C@@H](CN(C)Cc1ccncc1)O2 | 3.85% |
| COc1ccc2c3c([nH]c2c1)[C@@H](CO)N(C(=O)C1CC1)CC31CCN(Cc2nccs2)CC1 | -26.9% |
| O=C1CN(S(=O)(=O)c2ccccc2)C[C@H]2[C@H](c3ccc(C#CCc4ccccc4)cc3)[C@@H](CO)N12 | -82.9% (active) |
| C[C@@H]1CN([C@@H](C)CO)S(=O)(=O)c2ccc(/C=C/c3ccccc3)cc2O[C@H]1CN(C)Cc1ccccc1 | -58.4% |
| O=C(c1ccccn1)N1CC(=O)N2[C@H](CO)[C@H](c3ccc(C#CCc4ccccc4)cc3)[C@H]2C1 | -46.8% |
| COc1ccc2c3c(n(C)c2c1)[C@H](CO)NCC31CN(Cc2cc(F)ccc2F)C1 | 23% |
| O=C(C[C@H]1CC[C@@H]2[C@H](COC[C@@H](O)CN2Cc2cc(F)cc(F)c2)O1)NC1CCC1 | -26.6% |
| C[C@@H](NC(=O)C[C@H]1CC[C@H]2[C@@H](COC[C@@H](O)CN2C(=O)Nc2ccccc2)O1)c1ccccc1 | 8.13% |
| O=C(C[C@@H]1C=C[C@@H](NS(=O)(=O)c2ccccc2)[C@@H](CO)O1)NCc1ccccc1F | 8.12% |
| COc1ccc2c3c([nH]c2c1)[C@@H](CO)N(Cc1ccccc1F)CC31CN(C(=O)C2CC2)C1 | -48% |
| CCCNC(=O)c1cc2c(c(-c3cccc(-c4ccc(F)cc4)c3)n1)[C@@H](CCO)N([S@](=O)C(C)(C)C)C2 | -18.8% |

| Compound | activity change |
| --- | --- |
| C[C@@H]1CCCCO[C@@H](CN(C)C(=O)Nc2cccc3ccccc23)[C@H](C)CN([C@H](C)CO)C(=O)c2cc(NC(=O)NC3CCCCC3)ccc2O1 | -62.1% |
| C[C@H]1CN([C@@H](C)CO)C(=O)c2cccc(NC(=O)c3ccc(-c4nccs4)cc3)c2O[C@H]1CN(C)Cc1ccc(C(=O)O)cc1 | 24% |
| O=C(Nc1ccc(F)cc1)N1CCCCN2[C@H](CO)[C@H](c3ccc(C#Cc4ccccc4)cc3)[C@H]2C1 | -83.4% (active) |
| CCCNC(=O)N1CC2(CCN(C(=O)C3CC3)CC2)c2c([nH]c3cc(OC)ccc23)[C@H]1CO | -26.2% |
| Cc1ccccc1-c1ccc2c(c1)O[C@H](CN(C)Cc1ccc(C(=O)O)cc1)[C@@H](C)CN([C@H](C)CO)S2(=O)=O | -8.07% |
| O=C(Cc1ccccc1)N1C[C@@H]2[C@H](c3ccccc31)[C@@H](CO)N2C(=O)C1CC1 | -0.357% |
| COc1ccc2c3c(n(C)c2c1)[C@H](CO)N(C(=O)C1CCCC1)CC31CCN(C(=O)c2ccncc2)CC1 | -53.1% |
| O=C(c1ccc(F)cc1)N1CC(=O)N2[C@H](C1)[C@@H](c1ccc(C#CC3CC3)cc1)[C@@H]2CO | -8.1% |
| O=C(C[C@@H]1CC[C@@H]2[C@H](COC[C@@H](O)CN2Cc2cc(F)cc(F)c2)O1)NCc1cccc(F)c1 | -16.3% |
| Cc1noc(C)c1S(=O)(=O)Nc1ccc2c(c1)C(=O)N([C@@H](C)CO)C[C@@H](C)[C@H](CN(C)C(=O)Nc1cccc3ccccc13)O2 | 16.8% |
| C[C@H]1CN([C@@H](C)CO)S(=O)(=O)c2ccc(-c3cccc(C#N)c3)cc2O[C@H]1CN(C)CC1CC1 | -83.2% (active) |
| CCC(=O)N1C[C@H](C)[C@H](OC)CN(C)C(=O)c2cc(NC(=O)Nc3cccc(F)c3)ccc2OC[C@@H]1C | -86.1% (active) |
| COc1ccc2c3c([nH]c2c1)[C@@H](CO)N(Cc1ccccc1OC)CC31CCN(C)CC1 | 35.1% |
| C[C@@H]1CN([C@H](C)CO)C(=O)c2cc(NC(=O)Nc3ccccc3)ccc2O[C@@H](C)CCCCO[C@H]1CN(C)Cc1ccc(C(F)(F)F)cc1 | -85.7% (active) |
| COc1ccc2c3c([nH]c2c1)[C@@H](CO)N(C(=O)NC(C)C)CC31CCN(C(=O)c2ccccn2)CC1 | -13% |
| C[C@@H]1CCCCO[C@@H](CN(C)C(=O)Nc2ccccc2)[C@@H](C)CN([C@H](C)CO)C(=O)c2cc(NC(=O)Nc3ccc(F)cc3)ccc2O1 | 24.9% |
| C[C@H]1CN([C@@H](C)CO)C(=O)c2cccc(NC(=O)CCCCCC(=O)Nc3ccccc3N)c2O[C@@H]1CN(C)CC1CCCCC1 | -83.5% (active) |
| C[C@H]1CCCCO[C@@H](CN(C)C(=O)Nc2ccccc2)[C@@H](C)CN([C@@H](C)CO)C(=O)c2cc(NC(=O)Nc3ccc(F)cc3)ccc2O1 | -17.9% |
| C[C@H]1CN([C@@H](C)CO)C(=O)c2cccc(NS(=O)(=O)c3cccs3)c2O[C@H]1CN(C)Cc1ccc(C(=O)Nc2ccccc2N)cc1 | -87.1% (active) |
| COc1ccc2c3c(n(C)c2c1)[C@@H](CO)N(Cc1ccncc1)CC31CN(C(=O)Nc2cccc(F)c2)C1 | -46.3% |
| CO[C@H]1CN(C)C(=O)c2cc(NS(C)(=O)=O)ccc2OC[C@@H](C)N(Cc2ccccc2)C[C@@H]1C | -41.2% |
| COc1ccc(S(=O)(=O)N(C)C[C@@H]2Oc3c(NC(=O)NC(C)C)cccc3C(=O)N([C@@H](C)CO)C[C@@H]2C)cc1 | -6.46% |
| COc1ccc(S(=O)(=O)N(C)C[C@@H]2OCCCC[C@H](C)Oc3ccc(NC(=O)Nc4ccccc4)cc3C(=O)N([C@@H](C)CO)C[C@H]2C)cc1 | -79.2% |

| Compound | activity change |
| --- | --- |
| C[C@H](CO)N1C[C@H](C)[C@H](CN(C)Cc2ccccc2)Oc2ccc(NC(=O)CCCCCC(=O)Nc3ccccc3N)cc2C1=O | -61% |
| COc1ccccc1CNC(=O)C[C@H]1CC[C@@H]2[C@H](COC[C@H](O)CN2Cc2ccccc2)O1 | 6.62% |
| COc1ccccc1NC(=O)N1C[C@H]2[C@@H](c3ccccc31)[C@@H](CO)N2C(=O)C1CCCC1 | -11.4% |
| C[C@@H]1CN([C@H](C)CO)S(=O)(=O)c2ccc(C#Cc3ccccc3F)cc2O[C@@H]1CN(C)C(=O)c1ccc2c(c1)OCO2 | -67% |
| CO[C@@H]1CN(C)C(=O)c2cc(NC(=O)C3CCOCC3)ccc2OC[C@H](C)N(Cc2cccnc2)C[C@@H]1C | 14.9% |
| COCCNC(=O)[C@@H]1[C@@H](CO)[C@@H]2Cn3c(ccc(-c4ccccc4F)c3=O)[C@@H]2N1C(=O)C1CC1 | 7.64% |
| COc1ccc2c3c(n(C)c2c1)[C@H](CO)NCC31CN(S(=O)(=O)c2cccc(C)c2)C1 | 21.6% |
| C[C@@H]1CN([C@@H](C)CO)C(=O)c2cc(NC(=O)Cc3ccccc3)ccc2O[C@@H](C)CCCCO[C@@H]1CN(C)C(=O)Nc1ccccc1 | -51.5% |
| COc1cccc(CNC(=O)C[C@@H]2C=C[C@@H](NC(=O)C3CCC3)[C@@H](CO)O2)c1 | 37.9% |
| CN1C(=O)c2cc(NC(=O)C3CCCC3)ccc2OC[C@H]2O[C@@H](CC(=O)NCCc3ccncc3)CC[C@H]21 | 22.6% |
| COc1ccccc1S(=O)(=O)N1CC[C@@H]2[C@H](CO)Nc3ccc(-c4ccccc4F)cc3[C@@H]21 | -2.28% |
| CC(C)NC(=O)N1[C@@H]2CN(C(=O)Nc3ccc(F)cc3)c3ccccc3[C@@H]2[C@@H]1CO | 18.6% |
| COc1ccc2c3c([nH]c2c1)[C@H](CO)N(Cc1cccc(F)c1)CC31CCN(Cc2ccccn2)CC1 | -92.5% (active) |
| CCCN(C)C[C@H]1OCCCC[C@@H](C)Oc2ccc(NC(=O)Nc3ccc(F)cc3)cc2C(=O)N([C@@H](C)CO)C[C@H]1C | -91.5% (active) |
| COc1ccccc1NC(=O)N1CC(=O)N2[C@@H](CO)[C@H](c3ccc(C#CC4CC4)cc3)[C@@H]2C1 | -3.54% |
| CCCNC(=O)C[C@H]1CC[C@@H]2[C@H](COc3ccc(NC(=O)c4ccc(OC)cc4)cc3C(=O)N2C)O1 | -22.5% |
| C[C@@H]1CN([C@@H](C)CO)C(=O)c2cccc(NC(=O)CCCCCC(=O)Nc3ccccc3N)c2O[C@H]1CN(C)C(=O)Nc1ccccc1 | -53.7% |
| CC(=O)N(C)C[C@@H]1Oc2cc(-c3cncnc3)ccc2S(=O)(=O)N([C@@H](C)CO)C[C@H]1C | 21.6% |
| CO[C@H](CN(C)C(=O)c1cnccn1)[C@@H](C)CN([C@@H](C)CO)S(=O)(=O)c1ccc(C)cc1 | 25.3% |
| CCCN1C[C@@H](C)[C@@H](OC)CN(C)C(=O)c2ccc(NC(=O)c3ccc(F)cc3)cc2OC[C@@H]1C | -14.3% |
| COc1ccc2c3c([nH]c2c1)[C@H](CO)N(Cc1ccccc1)CC31CCN(C(=O)c2ccccn2)CC1 | -83.5% (active) |
| O=C(Cc1ccncc1)N1C[C@@H]2N[C@H](C1)C2c1ccc(-c2ccc(F)cc2)cc1 (stereo not given in full) | -75.3% |
| Cc1ccc(S(=O)(=O)Nc2ccc3c(c2)C(=O)N([C@@H](C)CO)C[C@@H](C)[C@H](CN(C)Cc2ccc(Cl)c(Cl)c2)OCCCC[C@@H](C)O3)cc1 | -43.2% |
